# Many of the other results were omitted from the sample, so hits are more common in it than they were.
# miR122 inh: raises miR-122 sensor activity in Huh7 cells; activation, % at 12.5 µM; hit rate 0.14% among 340,000; Huh7 psiCHECK-miR122 Renilla luciferase sensor, 48 h; AID 623901;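 active = mean activation of 30% or more, with every replicate also reaching 30%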;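 note: 0% = median of neutral control wells and 100% = median of positive control wells; higher luciferase signal means stronger suppression of miR-122 activity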
# An asterisk follows results filed as active.
SMILES,miR122 inh
CC(=O)OC1(Cc2ccccc2)CN2CCC1c1ccccc12 (configuration not stated),36*
COc1ccc(-c2ccc3c(c2)CN(C(=S)NCCc2ccccc2)Cc2cnnn2-3)cc1,-119
O=C1NC(=O)N(CCC2=CCCCC2)C(=O)/C1=C\c1cccs1,33*
CCOc1ccccc1NC(=O)N1CCC2(CC1)OCCO2,-115
CCN(CC)S(=O)(=O)c1ccc(C)c(NCC(=O)Nc2ccc(C#N)c(Cl)c2)c1,-119
CN=C1CN(O)C(c2ccccc2)c2cc(Cl)ccc2N1 (configuration not stated),-111

# Compound activity from PubChem.
